# In PubChem BioAssay (Tox21):
# Values joined by “and” are separate entries in the source; they are usually repeats but may differ in a detail not shown here. Equal entries are not always repeated. Records with an inconclusive call do not appear. Some compounds were tested as several samples or in several runs, with calls that do not always agree. Active and inactive are the calls of the source. Unless noted, calls come from the whole dose curve.
# Biological target: Retinoic acid receptor RXR-alpha (Homo sapiens) (UniProt P19793)
# Experiment: qHTS assay to identify small molecule agonists of the RXR signaling pathway (AID 1159527); note: nearly all actives have a fitted effect of over 35% in size; note: potency is the fitted concentration of half-maximal effect
# Settings: HEK293T RXRa-UAS-bla, beta-lactamase ratio, 16 h; series mostly up to 76.8 µM; activation: at the top concentration
# Procedure, shortened: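 GeneBLAzer RXR-alpha-UAS-bla HEK 293T cells in medium with 2% charcoal-stripped FBS, pre-incubated 5 hr at 37 C, then exposed to compounds 16 hr. Beta-lactamase reporter read by FRET substrate, 2 hr room temperature, 460/530 nm emission.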
# % is set by controls: 0 for no effect and ±100 for the full control effect.
# Sequence of Retinoic acid receptor RXR-alpha (Homo sapiens) (P19793 whole entry, looked up): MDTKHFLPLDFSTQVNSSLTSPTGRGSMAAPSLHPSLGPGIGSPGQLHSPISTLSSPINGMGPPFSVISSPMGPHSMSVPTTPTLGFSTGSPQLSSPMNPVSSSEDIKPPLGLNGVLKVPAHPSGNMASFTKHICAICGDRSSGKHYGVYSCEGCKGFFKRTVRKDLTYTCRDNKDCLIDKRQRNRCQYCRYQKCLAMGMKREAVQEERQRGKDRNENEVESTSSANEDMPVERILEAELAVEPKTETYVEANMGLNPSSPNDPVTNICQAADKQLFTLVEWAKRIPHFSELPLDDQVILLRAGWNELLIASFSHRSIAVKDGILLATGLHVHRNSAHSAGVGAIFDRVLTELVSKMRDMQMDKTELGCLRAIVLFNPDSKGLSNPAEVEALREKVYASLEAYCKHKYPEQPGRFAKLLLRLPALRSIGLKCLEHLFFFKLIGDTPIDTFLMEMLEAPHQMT
Structure (SMILES),activation,Potency
Cl/C=C\Cl,17.3% (inactive),
N#Cc1ccc(Cl)cc1,5.23% (inactive),
CNC(C)Cc1ccccc1OC (configuration not stated),6.18% [at 35.3 µM] (inactive),
O=C(O)C(F)(F)C(F)(F)C(F)(F)C(F)(F)C(F)(F)C(F)(F)C(F)(F)C(F)(F)C(F)(F)F,11.5% (inactive),
C=CC(=O)NCNC(=O)C=C,,4.35 µM (active)
O=[N+]([O-])c1ccc(F)c([N+](=O)[O-])c1,-11% (inactive),
CC1(C)[C@H](C=C(Cl)Cl)[C@@H]1C(=O)O[C@@H](C#N)c1cccc(Oc2ccccc2)c1,-18.2% (inactive),
CCCCCC[N+](=O)[O-],0.646% (inactive),
Nc1ccc([N+](=O)[O-])cc1[N+](=O)[O-],-13.1% (inactive),
CCC(Cl)CCl (configuration not stated),1.44% (inactive),
CCC(COC(=O)c1cc(OC)c(OC)c(OC)c1)(c1ccccc1)N(C)C (configuration not stated),-14.7% [at 35.3 µM] (inactive),
CC(c1ccc(O)cc1)(c1ccc(O)cc1)c1ccc(O)cc1,16.2% (inactive),
COC(=O)c1cncn1C(C)c1ccccc1 (configuration not stated),8.41% [at 35.3 µM] (inactive),
Oc1ccc(Cl)c(Cl)c1Cl,-6.38% (inactive),
C=CC(=O)OCCCCO,7.64% (inactive),
O=C(CBr)c1ccccc1,0.86% (inactive),
ClP(Cl)(Cl)(Cl)Cl,4.7% (inactive),

Structure (SMILES),activation,Potency
CCCCN(N=O)C(=N)N[N+](=O)[O-],-13% (inactive),
Cc1cc(=O)[nH]o1,9.37% (inactive),
O=[N+]([O-])c1cc(C(F)(F)F)cc([N+](=O)[O-])c1Cl,-5.31% (inactive),
COc1cc(Cl)c(OC)cc1Cl,10.9% (inactive),
CC1C(=O)C[C@]2(C(C)C)C[C@H]12 (some centres not stated),7.39% (inactive),
CCBr,7% (inactive),
C/C=C/C=O,15.5% (inactive),
CC1CC(CC2CCC(N)C(C)C2)CCC1N (configuration not stated),-7.58% (inactive),
ClCc1cccc(Cl)c1,-0.438% [at 35.3 µM] (inactive),
CCn1cc[n+](C)c1,,inactive and 19.8 µM (active)
CCCCCCCCCCOC(=O)c1ccccc1C(=O)OCCCCCCCCCC,10.6% (inactive),
Cc1ccc2ccccc2c1,2.23% (inactive),
Brc1ccccc1,9.33% (inactive),
C=CC(=O)OCC(C)O (configuration not stated),13.8% (inactive),
CN1C(=O)C(O)N=C(c2ccccc2)c2cc(Cl)ccc21 (configuration not stated),-0.4% (inactive),
O=Cc1ccc(Cl)cc1Cl,3.69% (inactive),

# Tested on: not listed separately
# Experiment: qHTS assay to identify small molecule agonists of the RXR signaling pathway - cell viability counter screen (AID 1159529; active = well fitted cell-killing curve with a large enough effect in the repeat runs; note: nearly all actives have a fitted effect of over 50% in size)
# Settings: RXR-alpha-bla HEK293T viability, CellTiter-Glo, 16 h; series mostly up to 76.8 µM; activity change, negative = cytotoxicity: at the top concentration
# Procedure, shortened: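 RXR-alpha-UAS-bla HEK 293T cells in medium with 2% charcoal-stripped FBS were preincubated 5 hr, then exposed to compounds for 16 hr at 37 C. Viability was read as CellTiter-Glo luminescence after 30 min at room temperature.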
Structure (SMILES),"activity change, negative = cytotoxicity",Potency
Cl/C=C\Cl,20.6% (inactive),
CCOP(O)OCC,-4.49% (inactive),
COc1c(C(C)(C)C)cc([N+](=O)[O-])c(C)c1[N+](=O)[O-],1.8% (inactive),
CCCCCC[N+](=O)[O-],13.4% (inactive),
CCC(COC(=O)c1cc(OC)c(OC)c(OC)c1)(c1ccccc1)N(C)C (configuration not stated),0.0052% [at 35.3 µM] (inactive),
O=C(CBr)c1ccccc1,2.13% (inactive),
CCn1cc[n+](C)c1,,inactive
C=CC(=O)OCC(C)O (configuration not stated),9.25% (inactive),
CC(C)N(CCC(C(N)=O)(c1ccccc1)c1ccccn1)C(C)C (configuration not stated),9.21% [at 35.3 µM] (inactive),
